Assay results taken from PubChem BioAssay AID624381 (The Scripps Research Institute Molecular Screening Center, 2012).
The campaign covered roughly 2,300 compounds. About 430 (19%) were called active. These entries were drawn from the full list. Unmarked numbers belong to inactive results.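 How the source made its calls: active means mean activation across triplicates above the hit threshold derived in the original primary screen (cut at about 15% in these data); inactive means the rest.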

Each molecule was assayed against 5-hydroxytryptamine receptor 2A (Mus musculus) (UniProt P35363) (assay: agonist activity at mouse 5-HT2A receptor – cell-based, luminescence, CHO-K1 PathHunter, triplicate, confirmation (AID 624381)). Details: CHO-K1 PathHunter beta-arrestin recruitment, at 7.6 µM, stronger effect = higher value, DMSO 0%, 30 µM serotonin 100%.
5-hydroxytryptamine receptor 2A (Mus musculus), sequence (P35363 whole entry, looked up): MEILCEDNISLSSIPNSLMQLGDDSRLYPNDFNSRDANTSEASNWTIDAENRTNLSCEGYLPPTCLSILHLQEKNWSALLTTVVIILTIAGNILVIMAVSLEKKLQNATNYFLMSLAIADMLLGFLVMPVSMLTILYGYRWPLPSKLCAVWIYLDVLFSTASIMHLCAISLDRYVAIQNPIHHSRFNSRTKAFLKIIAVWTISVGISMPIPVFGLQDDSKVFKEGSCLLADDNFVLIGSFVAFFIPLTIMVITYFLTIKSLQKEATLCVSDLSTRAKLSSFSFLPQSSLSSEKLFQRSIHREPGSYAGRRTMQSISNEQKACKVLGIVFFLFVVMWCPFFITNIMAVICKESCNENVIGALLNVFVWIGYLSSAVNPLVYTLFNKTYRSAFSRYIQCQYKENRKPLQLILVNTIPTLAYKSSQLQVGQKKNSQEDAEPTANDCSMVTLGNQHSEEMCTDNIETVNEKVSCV
In the case of `O=C1CCc2cc(S(=O)(=O)N3CCC(C(=O)NCc4ccccc4Cl)CC3)ccc2N1`, the activation is reported as -6.01%. In the case of `Cc1cc(C(=O)OCC(=O)N2c3ccccc3NC(=O)C2(C)C)c(C)n1-c1ccccc1`, the activation is reported as -2.45%. `CC(=O)c1ccc(OCC(=O)N(C)C2CCS(=O)(=O)C2)cc1` (stereo not drawn) was tested, and the activation was -3.74%. Molecule `O=C(Cc1ccsc1)N1CCN(S(=O)(=O)c2cc(C(F)(F)F)cc(C(F)(F)F)c2)CC1` has an activation of -3.88%. With `O=C(Nc1cccc2cccnc12)c1ccc2sc([C@H]3C[C@H](O)[C@@H](CO)O3)nc2c1` the activation was 4.32%. For `Cc1cccnc1C(NC(=O)C1CCN(Cc2ccc(Cl)c(Cl)c2)CC1)c1ccc(Cl)cc1` (stereo not drawn), the activation was -7.94%. Molecule `O=C(Nc1cc(=O)[nH]c2ncnn12)c1ccccc1Cl` has an activation of -5.17%. Work on `C/C(=N\NC(=O)COc1c(C)cccc1C)c1cccs1` yielded an activation of -2.38%. Work on `CSc1nsc(SCC(=O)Nc2cc(C(=O)O)ccc2C)n1` yielded an activation of 1.2%. `Cc1ccc(C(=O)N/C(=C/c2cccs2)C(=O)N2CCCCC2)cc1` showed an activation of -4.44%. With `Cn1c2c(c(=O)n(C)c1=O)C(c1ccc(O)cc1)Nc1ccccc1O2` (stereo not drawn) the activation was -3.78%. In the case of `N/C(=N\S(=O)(=O)c1cc(C(F)(F)F)cc(C(F)(F)F)c1)c1cccs1`, the activation is reported as -1.99%. For `CC(Nc1ccccc1)c1cccnc1` (stereo not drawn), the activation was -3.04%. In the case of `Nc1cc(C(=O)N2CCN(c3ccccc3Cl)CC2)ccc1N1CC2CC(C1)c1cccc(=O)n1C2` (stereo not drawn), the activation is reported as -1.89%. With `O=C(NCCCN1CCN(c2ccccc2F)CC1)C1CCC(=O)N1C1CCCCC1` (stereo not drawn) the activation was 41.4% (active). Work on `CCCCn1c(N)c(N(CC(C)C)C(=O)CSc2ccc([N+](=O)[O-])cc2)c(=O)[nH]c1=O` yielded an activation of 0.81%. `COc1ccc(/C=N/Nc2ccccc2C(=O)O)cc1` showed an activation of 4.6%. `CC(=O)N1c2ccc(S(=O)(=O)N3CCC(C(=O)NC4CCCCC4C)CC3)cc2CC1C` (stereo not drawn) was tested, and the activation was -5.72%. In the case of `COc1ccc(N2CC(C(=O)NCCN3C(=O)S/C(=C\c4cccnc4)C3=O)CC2=O)c(OC)c1` (stereo not drawn), the activation is reported as -1.44%. `FC(F)(F)COc1nc(N2CCCCC2)nc(N2CCNCC2)n1` showed an activation of 8.3%. In the case of `O=C(O)C1C2C=CC(O2)C1C(=O)NCCc1cccc(Cl)c1` (stereo not drawn), the activation is reported as 4.65%. With `O=C(OCC(=O)N1CCOCC1)c1ccc2ccccc2c1` the activation was -4.74%. In the case of `C=C1C(=O)OC2C1CCC(C)=CCCC1(C)OC21` (stereo not drawn), the activation is reported as -6.24%. `COC(=O)c1ccc(CSc2nnc(NC(C)C)s2)cc1` was tested, and the activation was -5.43%. In the case of `C/C(=N\NC(=S)NC1CCCCC1)c1ccc(C)o1`, the activation is reported as 29.7% (active). For `O=C(NCc1ccco1)c1cccn2c(=O)c3c4c(sc3nc12)CCCC4`, the activation was -1.08%. `Cc1cccc(CN2CCN(C3CN(Cc4ccccc4)S(=O)(=O)C3)CC2)c1` (stereo not drawn) showed an activation of 8.09%. Work on `O=C(Nc1ccc2c(c1)[C@@H]1C[C@@H](CC(=O)N3CCCCC3)O[C@@H](CO)[C@@H]1O2)NC1CCCCC1` yielded an activation of -4.45%. `COC(=O)c1cc(N2CCNCC2)nc2ccccc12` was tested, and the activation was 2.65%. Molecule `Cc1ccc2c(c1)NCC(C(=O)NC1CCC(C)CC1)O2` (stereo not drawn) has an activation of -3.96%. `CO/N=C/CC(=O)c1ccc(OC)cc1` showed an activation of -1.94%. In the case of `COc1ccc(-c2nc3cc([N+](=O)[O-])ccc3o2)cc1OC`, the activation is reported as -2.5%. `Cc1ccccc1CSCC(=O)NC(=O)NC(C)(C)C` showed an activation of -3.39%. With `CCOCCCNC(=O)Cc1cc(=O)[nH]c(=O)[nH]1` the activation was -1.89%. With `COc1cccc(OC)c1OCCN1CCN(C(=O)c2ccco2)CC1` the activation was 78.4% (active). Molecule `N#Cc1c(NC(=O)CCCl)sc2c1CCCCC2` has an activation of 0.58%. In the case of `CC(C)Oc1ccccc1C(=O)NC(CO)C(=O)O` (stereo not drawn), the activation is reported as 0.21%. Work on `O=C1CC(c2cccc(Cl)c2)CC(O)=C1C=Nc1ccccc1` (stereo not drawn) yielded an activation of -4.5%. `O=S(=O)(c1ccc(OCC(O)CN2CCN(c3ccccc3Cl)CC2)cc1)N1CCOCC1` (stereo not drawn) was tested, and the activation was 41.2% (active). `Cc1ccc(CN2CCN(c3ncccn3)CC2)c(C)c1` was tested, and the activation was 118% (active). `Cc1[nH]c2ccccc2c1CCN(Cc1cccs1)C(=S)NC(C)(C)C` gave an activation of 4.41%. With `CCCN(CCc1ccccc1)C1CCc2c(O)cccc2C1` (stereo not drawn) the activation was 164% (active). `O=C(c1ccncc1)N1CCN(c2ccc3ccccc3n2)CC1` was tested, and the activation was 17.1% (active). With `CCCC(=O)N=c1sc2cccc(F)c2n1C` the activation was -2.76%. Work on `COc1ccc(/C(=N\O)c2nccc3cc(OC)c(OC)cc23)cc1OC` yielded an activation of -3.02%. Molecule `COC(=O)[C@]12CCCCC=C1N(CCC1=CCCCC1)C(=O)[C@H](CC(=O)NCC1CCCCC1)C2` has an activation of -5.33%. For `CCOC(=O)[C@]12CCCC=C1N(Cc1ccc3c(c1)OCO3)C(=O)[C@H](CC(=O)NCc1cccs1)C2`, the activation was -3.55%. `CCOC(=O)c1ccc(NC(=O)Cn2cnc3cc(C)c(C)cc32)cc1` gave an activation of -2.29%. `Oc1ccc(CN2CCN(c3ncccn3)CC2)cc1` was tested, and the activation was 101% (active). `Fc1ccc2[nH]c3c(N4CCSCC4)ncnc3c2c1` showed an activation of 3.26%. `COc1ccccc1Nc1nnc(SC(C)C(=O)NC2CC2)s1` (stereo not drawn) showed an activation of -1.26%. With `COc1ccc(C(C)=O)cc1COC(=O)Cn1cnc2ccccc2c1=O` the activation was 2.93%. In the case of `CNCC(O)c1ccc(O)c(O)c1` (stereo not drawn), the activation is reported as 136% (active). `O=C(O)c1ccc(S(=O)(=O)N2CCC(Cc3ccccc3)CC2)cc1` showed an activation of -0.19%. In the case of `Cc1ccc(NC(=O)CSc2nnc(COc3ccccc3C)o2)cc1`, the activation is reported as -4.47%. In the case of `NNc1cccc(C=Cc2ccccc2)cc1=O`, the activation is reported as 1.74%. `Cc1c(C(=O)NCC2CC2)sc(=O)n1Cc1cccc(F)c1` showed an activation of -3.87%. For `Cc1oc2cc(Br)c(O)c(Br)c2c1C(=O)c1ccccc1`, the activation was -2.71%.
